# Most compounds without a hit are left out; they make up all but 6.7% or so of the library.
# T cruzi growth-1: T. cruzi intracellular proliferation inhibitors, primary screen, cell-based, beta-gal Tulahuen parasites, NIH3T3 host, luminescence | actives 5.9% (n = 77,000) | inhibition, % at 8.34 µM | T. cruzi beta-gal in NIH3T3, GalScreen luminescence, 90 h;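 active = mean inhibition above about 93%, with at least 55% of replicates each passing it, limit read from the data, passing the limit was not always enough; inconclusive = only one of those two conditions holds; inactive = neither condition holds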
# C diff growth: C. difficile growth inhibitors, primary screen, HTS | Clostridium difficile clinical isolate growth, OD600, 24 h; stronger effect = lower value | growth activity, negative = inhibition, % at 16 µg/mL (by protocol) | actives 0.25% (n = 86,000) | AID 1259249, 2017;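 active = mean growth activity at or below -80% and every replicate also at or below -80%; inconclusive = mean at or below -80% but some replicate above -80%; inactive = mean growth activity above -80%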
# Pf Dd2 inh: P. falciparum Dd2 growth inhibitors, primary screen, SYBR Green fluorescence, single dose replicates | 72 h; stronger effect = lower value | AID 1159554, 2015 | activity change, % at 10 µM | actives 2.3% (n = 94,000); in the data active = activity change below about -80%; inconclusive = no clear call, values can overlap the other calls
# T cruzi growth-2: T. cruzi intracellular proliferation inhibitors, confirmation, cell-based, NIH3T3 host, beta-gal parasite, luminescence, cherry-pick | shares compounds with T cruzi growth-1 | T. cruzi beta-gal in NIH3T3, GalScreen luminescence, 90 h | inhibition, % at 8.35 µM | actives 72% (n = 5,600);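 active = mean replicate inhibition above about 95% and at least 55% of replicates individually reaching it, limit read from the data; inconclusive = only one of the two criteria is met; inactive = neither criterion is met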
# T cruzi growth-3: inhibitors of intracellular T. cruzi replication, confirmation, NIH3T3 host cells, beta-gal parasites, cherry-pick, set 2; shares compounds with T cruzi growth-1; actives 21% (n = 5,600); T. cruzi beta-gal in NIH3T3, GalScreen luminescence, 90 h; inhibition, % at 2.09 µM; AID 651740, 2012;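 active = mean inhibition above about 95%, with at least 55% of replicates also reaching it, limit read from the data; inconclusive = meets just one of the two conditions; inactive = meets neither condition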
# 3T3 cytotox: cytotoxicity in mouse NIH/3T3 fibroblasts, confirmation, cytotoxicity control for T. cruzi proliferation inhibitor project, cell-based, cherry-pick, single point; NIH/3T3 viability, CellTiter-Glo ATP luminescence, 90 h; actives 14% (n = 5,600); shares compounds with T cruzi growth-1; cytotoxicity (signal decrease), % at 8.35 µM; AID 651742, 2012;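 active = mean signal decrease across replicates above about 35% based on untreated-well scatter, with enough replicates individually passing, limit read from the data; inconclusive = no rule stated though some were filed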
# 3T3 cytotox 2: NIH/3T3 fibroblast cytotoxicity, confirmation, cytotoxicity control, cell-based, cherry-pick, single point, set 2; shares compounds with T cruzi growth-1; NIH/3T3 viability, CellTiter-Glo ATP luminescence, 90 h; inhibition, % at 24.9 µM; actives 56% (n = 5,600); AID 651744, 2012;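 active = mean loss of cell viability signal at or above a set limit, and enough replicates individually reaching it; inconclusive = meets only the mean limit or only the replicate share; inactive = meets neither condition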
# A number is an active result; 0 = inactive; ? = inconclusive; - = no result given; ! = repeats disagree.
SMILES,T cruzi growth-1,C diff growth,Pf Dd2 inh,T cruzi growth-2,T cruzi growth-3,3T3 cytotox,3T3 cytotox 2
CC(C)C#Cc1ccc([C@H]2[C@H]3CN(C(=O)NC4CCCCC4)CC(=O)N3[C@H]2CO)cc1,-,0,0,-,-,-,-
COc1ccc(NC(=O)Nc2ccc3c(c2)C(=O)N([C@H](C)CO)C[C@H](C)[C@@H](CN(C)CC2CC2)OCCCC[C@@H](C)O3)cc1,0,0,0,-,-,-,-
C[C@H](CO)N1C[C@H](C)[C@@H](CN(C)Cc2cccc(F)c2)Oc2ncc(C#CC(C)(C)O)cc2C1=O,-,-,0,-,-,-,-
O=C(C[C@@H]1CC[C@@H]2[C@H](COC[C@@H](O)CN2Cc2ccccc2F)O1)N[C@@H]1CCN(Cc2ccccc2)C1,99,-,0,0,0,0,0
COc1ccc(S(=O)(=O)N(C)C[C@H]2Oc3cc(C#CC4CCCCC4)ccc3S(=O)(=O)N([C@@H](C)CO)C[C@H]2C)cc1,0,-,0,-,-,-,-
CCNC(=O)C[C@@H]1CC[C@@H]2[C@@H](COc3ccc(NC(=O)c4cccc(OC)c4)cc3C(=O)N2C)O1,0,0,0,-,-,-,-
COc1ccc(S(=O)(=O)N[C@@H]2C=C[C@H](CC(=O)N3CCN(c4ccccc4)CC3)O[C@H]2CO)cc1,0,0,0,-,-,-,-
Cc1noc(C)c1S(=O)(=O)N(C)C[C@@H]1OCCCC[C@@H](C)Oc2ccc(NS(=O)(=O)c3ccc(F)cc3)cc2C(=O)N([C@H](C)CO)C[C@@H]1C,0,0,0,-,-,-,-
O=S(=O)(c1ccccc1)N1C[C@H]2[C@@H](c3ccccc31)[C@@H](CO)N2Cc1ccc2c(c1)OCO2,101,0,0,101,0,0,0
C[C@@H]1CCCCO[C@@H](CN(C)S(=O)(=O)c2ccc(Cl)cc2)[C@@H](C)CN([C@@H](C)CO)C(=O)c2cc(NC(=O)C3CCCCC3)ccc2O1,108,0,-81,108,0,0,?
C/C=C/c1ccc2c(c1)O[C@@H](CN(C)C(=O)C1CCCCC1)[C@@H](C)CN([C@@H](C)CO)S2(=O)=O,-,-,0,-,-,-,-
CCCN(C)C[C@@H]1OCCCC[C@H](C)Oc2ccc(NC(=O)Nc3ccc(C(F)(F)F)cc3)cc2C(=O)N([C@H](C)CO)C[C@@H]1C,0,0,0,-,-,-,-
O=C(C[C@H]1CC[C@@H]2[C@H](COC[C@H](O)CN2Cc2cc(F)ccc2F)O1)N[C@@H]1CCN(Cc2ccccc2)C1,130,0,0,0,0,0,0
C[C@H]1CCCCO[C@@H](CN(C)C(=O)Nc2ccc(C(F)(F)F)cc2)[C@@H](C)CN([C@@H](C)CO)C(=O)c2cc(NC(=O)c3ccncc3)ccc2O1,108,0,-83,109,0,0,?
COc1cccc(-c2cnc3c(c2)C(=O)N([C@H](C)CO)C[C@@H](C)[C@H](CN(C)Cc2ccc(C(=O)O)cc2)O3)c1,-,0,0,-,-,-,-
OC[C@@H]1[C@H](c2ccc(/C=C/c3ccccc3)cc2)[C@H]2CN(Cc3cncnc3)CCCCN12,0,0,0,-,-,-,-
C[C@@H]1CCCCO[C@H](CN(C)C(=O)Nc2ccc(C(F)(F)F)cc2)[C@H](C)CN([C@@H](C)CO)C(=O)c2cc(NC(=O)c3ccccc3)ccc2O1,0,0,0,-,-,-,-
COc1ccc2c3c([nH]c2c1)[C@@H](CO)N(C(=O)Nc1ccccc1F)CC31CCN(C(=O)c2ccccc2F)CC1,-,0,0,-,-,-,-
O=S(=O)(Cc1ccccc1)N1CCCCN2[C@H](CO)[C@H](c3ccc(-c4cccnc4)cc3)[C@@H]2C1,0,0,0,-,-,-,-
COC(=O)C[C@H]1CC[C@H]2[C@@H](COC[C@@H](O)CN2S(=O)(=O)c2ccc(F)cc2)O1,0,0,0,-,-,-,-
Cc1ccc(S(=O)(=O)Nc2ccc3c(c2)C(=O)N([C@H](C)CO)C[C@@H](C)[C@H](CN(C)C(=O)Nc2ccccc2)OCCCC[C@@H](C)O3)cc1,0,-,0,-,-,-,-
O=S(=O)(Cc1ccccc1)N1CCCCN2[C@H](CO)[C@H](c3ccc(-c4ccccc4)cc3)[C@@H]2C1,104,0,0,108,0,0,84
C[C@@H]1CCCCO[C@H](CN(C)C(=O)NC2CCCCC2)[C@@H](C)CN([C@@H](C)CO)C(=O)c2cc(NS(=O)(=O)c3ccccc3)ccc2O1,0,0,0,-,-,-,-
COc1cc(CN2[C@@H]3CNC[C@H]2C3c2ccc(-c3ccc(C)cc3)cc2)cc(OC)c1 (stereo partly drawn),-,0,0,-,-,-,-
COC(=O)C[C@H]1C[C@@H]2c3cc(NC(=O)CC4CC4)ccc3O[C@@H]2[C@H](CO)O1,0,0,0,-,-,-,-
SMILES,T cruzi growth-1,C diff growth,Pf Dd2 inh,T cruzi growth-2,T cruzi growth-3,3T3 cytotox,3T3 cytotox 2
CO[C@@H]1CN(C)C(=O)c2ccc(NC(=O)C3CC3)cc2OC[C@@H](C)N(C)C[C@H]1C,-,-,0,-,-,-,-
Cc1ccccc1-c1ccc([C@H]2[C@@H](CO)N3CCCCN(C(=O)NC4CCCC4)C[C@@H]23)cc1,106,0,0,108,0,0,81
CNC[C@H]1Oc2ccc(NS(=O)(=O)c3ccc(OC)cc3)cc2CC(=O)N([C@H](C)CO)C[C@H]1C,0,0,0,-,-,-,-
O=C(Cc1ccncc1)N1CC(=O)N2[C@H](C1)[C@H](c1ccc(C3=CCCC3)cc1)[C@@H]2CO,-,0,0,-,-,-,-
C[C@@H](NC(=O)[C@H]1[C@H](CO)[C@H]2Cn3c(cccc3=O)[C@@H]1N2C(=O)C1CC1)c1ccccc1,103,0,0,0,0,0,0
Cc1ccc(S(=O)(=O)N(C)C[C@H]2Oc3cc(Br)ccc3S(=O)(=O)N([C@H](C)CO)C[C@@H]2C)cc1,110.1,0,0,107.0,0,0,60.6
O=C(C[C@H]1CC[C@@H]2[C@H](COC[C@H](O)CN2C(=O)c2ccccc2)O1)N1CCc2ccccc2C1,0,0,0,-,-,-,-
Cc1ccc(S(=O)(=O)Nc2ccc3c(c2)C(=O)N([C@@H](C)CO)C[C@@H](C)[C@@H](CN(C)C(=O)Cc2ccccc2)OCCCC[C@H](C)O3)cc1,0,-,0,-,-,-,-
O=C(Nc1ccc(C(F)(F)F)cc1)Nc1ccc2c(c1)[C@@H]1C[C@@H](CC(=O)N3CCc4ccccc4C3)O[C@@H](CO)[C@@H]1O2,0,0,0,-,-,-,-
CN(C)c1ccc2c(c1)[C@@H]1C[C@@H](CC(=O)NCc3ccc4c(c3)OCO4)O[C@@H](CO)[C@@H]1O2,121.4,-,0,106.4,0,0,0
CO[C@H]1CN(C)C(=O)c2ccc(NS(=O)(=O)c3ccc(C)cc3)cc2OC[C@H](C)N(C(=O)NC(C)C)C[C@H]1C,0,-,-,-,-,-,-

# Bioassay records from PubChem.
